Measured values: PubChem BioAssay (NCI)
Compounds without any hit were thinned out: in the full panel of roughly 83,000, 20% have a hit.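 Percent growth is the endpoint: 0 to 100 indicates growth inhibition (40 means 60% inhibition), 0 means no net growth, and negative values indicate cell death.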 The source made the active and inactive calls. The calls were made as follows: active = growth percent below 10; inactive = the rest.

system: HL-60(TB) leukemia; test: NCI-60 one-dose screen, 48 h (100 = growth as untreated, 0 = no growth, -100 = all killed); conditions: 10 µM unless noted

Row | Compound | growth
1 | C=C(CNCCc1ccc(O)cc1)[C@@H]1CC[C@]2(COC3CCCCO3)CC[C@]3(C)[C@H](CC[C@@H]4[C@@]5(C)CCC(N)C(C)(C)[C@@H]5CC[C@]43C)[C@@H]12 (some centres undefined) | -75.6% (active)
2 | C#Cc1nc(Nc2cc(C)[nH]n2)c2ccccc2n1 | -38.8% (active)
3 | O=C(O)c1cccnc1Br | 110% (inactive)
4 | O=C(Nc1ccccc1)P(=O)(O)c1ccccc1 | 92.2% (inactive)
